Laboratory results reported in PMC11006913.

Assays:
Experiment in all cases: PBM; 200 nM protein, PBS
Conditions in all cases: dsDNA, one strand shown
HESX1 [1] = target: HESX1 (Homo sapiens, UniProt Q9UBX0 95-180, R165K)
HESX1 [2] = target: HESX1 (Homo sapiens, UniProt Q9UBX0 95-180)
HESX1 [3] = target: HESX1 (Homo sapiens, UniProt Q9UBX0 95-180, R109Q)
HESX1 [4] = target: HESX1 (Homo sapiens, UniProt Q9UBX0 95-180, P111T)
HESX1 [5] = target: HESX1 (Homo sapiens, UniProt Q9UBX0 95-180, F115L)
HOXB4 [6] = target: HOXB4 (Homo sapiens, UniProt P17483 148-234)
Sequence of HOXB4 (Homo sapiens, UniProt P17483 148-234) (P17483 148-234): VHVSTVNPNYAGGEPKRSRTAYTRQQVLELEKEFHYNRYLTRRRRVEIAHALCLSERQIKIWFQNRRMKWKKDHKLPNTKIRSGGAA

CRX [7] = target: CRX (Homo sapiens, UniProt O43186 26-111)
Sequence of CRX (Homo sapiens, UniProt O43186 26-111) (O43186 26-111): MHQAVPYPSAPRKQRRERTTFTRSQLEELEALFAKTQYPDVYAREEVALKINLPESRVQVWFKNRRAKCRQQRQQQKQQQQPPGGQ

HOXA4 [8] = target: HOXA4 (Homo sapiens, UniProt Q00056 201-287, W262R)
Sequence of HOXA4 (Homo sapiens, UniProt Q00056 201-287, W262R) (Q00056 201-287 W262R): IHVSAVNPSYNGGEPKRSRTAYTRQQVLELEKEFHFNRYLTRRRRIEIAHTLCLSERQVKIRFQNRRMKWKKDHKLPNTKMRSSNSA

ALX4 [9] = target: ALX4 (Homo sapiens, UniProt Q9H161 200-286)
Sequence of ALX4 (Homo sapiens, UniProt Q9H161 200-286) (Q9H161 200-286): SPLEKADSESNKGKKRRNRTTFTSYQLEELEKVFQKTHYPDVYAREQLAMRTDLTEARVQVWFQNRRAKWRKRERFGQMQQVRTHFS

ALX4 [10] = target: ALX4 (Homo sapiens, UniProt Q9H161 200-286, Q225E)
Sequence of ALX4 (Homo sapiens, UniProt Q9H161 200-286, Q225E) (Q9H161 200-286 Q225E): as the sequence (Q9H161 200-286) above, with Q26E counted along it

HOXA4 [11] = target: HOXA4 (Homo sapiens, UniProt Q00056 201-287, R217L)
Sequence of HOXA4 (Homo sapiens, UniProt Q00056 201-287, R217L) (Q00056 201-287 R217L): as the sequence (Q00056 201-287 W262R) above, with R17L, R62W counted along it

HOXB4 [12] = target: HOXB4 (Homo sapiens, UniProt P17483 148-234, V174I)
Sequence of HOXB4 (Homo sapiens, UniProt P17483 148-234, V174I) (P17483 148-234 V174I): as the sequence (P17483 148-234) above, with V27I counted along it

CRX [13] = target: CRX (Homo sapiens, UniProt O43186 26-111, E42D)
Sequence of CRX (Homo sapiens, UniProt O43186 26-111, E42D) (O43186 26-111 E42D): as the sequence (O43186 26-111) above, with E17D counted along it

HOXA4 [14] = target: HOXA4 (Homo sapiens, UniProt Q00056 201-287)
Sequence of HOXA4 (Homo sapiens, UniProt Q00056 201-287) (Q00056 201-287): as the sequence (Q00056 201-287 W262R) above, with R62W counted along it

CRX [15] = target: CRX (Homo sapiens, UniProt O43186 26-111, R41L)
Sequence of CRX (Homo sapiens, UniProt O43186 26-111, R41L) (O43186 26-111 R41L): as the sequence (O43186 26-111) above, with R16L counted along it

HOXA4 [16] = target: HOXA4 (Homo sapiens, UniProt Q00056 201-287, W262F)
Sequence of HOXA4 (Homo sapiens, UniProt Q00056 201-287, W262F) (Q00056 201-287 W262F): as the sequence (Q00056 201-287 W262R) above, with R62F counted along it

HOXA2 [17] = target: HOXA2 (Homo sapiens, UniProt O43364 129-215, R185T)
Sequence of HOXA2 (Homo sapiens, UniProt O43364 129-215, R185T) (O43364 129-215 R185T): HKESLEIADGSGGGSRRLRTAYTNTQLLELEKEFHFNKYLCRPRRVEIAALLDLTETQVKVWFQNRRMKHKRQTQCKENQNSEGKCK

HOXA2 [18] = target: HOXA2 (Homo sapiens, UniProt O43364 129-215, R185K)
Sequence of HOXA2 (Homo sapiens, UniProt O43364 129-215, R185K) (O43364 129-215 R185K): as the sequence (O43364 129-215 R185T) above, with T57K counted along it

VAX1 [19] = target: VAX1 (Homo sapiens, UniProt Q5SQQ9 86-172)
Sequence of VAX1 (Homo sapiens, UniProt Q5SQQ9 86-172) (Q5SQQ9 86-172): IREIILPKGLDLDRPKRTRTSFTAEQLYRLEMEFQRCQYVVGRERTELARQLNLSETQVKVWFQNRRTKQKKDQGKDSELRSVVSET

VAX1 [20] = target: VAX1 (Homo sapiens, UniProt Q5SQQ9 86-172, T142I)
Sequence of VAX1 (Homo sapiens, UniProt Q5SQQ9 86-172, T142I) (Q5SQQ9 86-172 T142I): as the sequence (Q5SQQ9 86-172) above, with T57I counted along it

HOXA2 [21] = target: HOXA2 (Homo sapiens, UniProt O43364 129-215, Y150S)
Sequence of HOXA2 (Homo sapiens, UniProt O43364 129-215, Y150S) (O43364 129-215 Y150S): as the sequence (O43364 129-215 R185T) above, with Y22S, T57R counted along it

HOXA2 [22] = target: HOXA2 (Homo sapiens, UniProt O43364 129-215)
Sequence of HOXA2 (Homo sapiens, UniProt O43364 129-215) (O43364 129-215): as the sequence (O43364 129-215 R185T) above, with T57R counted along it

VAX1 [23] = target: VAX1 (Homo sapiens, UniProt Q5SQQ9 86-172, K157R)
Sequence of VAX1 (Homo sapiens, UniProt Q5SQQ9 86-172, K157R) (Q5SQQ9 86-172 K157R): as the sequence (Q5SQQ9 86-172) above, with K72R counted along it

Sequence of HESX1 (Homo sapiens, UniProt Q9UBX0 95-180, R165K) (Q9UBX0 95-180 R165K): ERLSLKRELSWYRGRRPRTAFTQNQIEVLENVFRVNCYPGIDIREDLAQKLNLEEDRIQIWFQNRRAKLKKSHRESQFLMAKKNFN
Sequence of HESX1 (Homo sapiens, UniProt Q9UBX0 95-180, P111T) (Q9UBX0 95-180 P111T): as the sequence (Q9UBX0 95-180 R165K) above, with P17T, K71R counted along it
Sequence of HESX1 (Homo sapiens, UniProt Q9UBX0 95-180) (Q9UBX0 95-180): as the sequence (Q9UBX0 95-180 R165K) above, with K71R counted along it
Sequence of HESX1 (Homo sapiens, UniProt Q9UBX0 95-180, F115L) (Q9UBX0 95-180 F115L): as the sequence (Q9UBX0 95-180 R165K) above, with F21L, K71R counted along it
Sequence of HESX1 (Homo sapiens, UniProt Q9UBX0 95-180, R109Q) (Q9UBX0 95-180 R109Q): as the sequence (Q9UBX0 95-180 R165K) above, with R15Q, K71R counted along it

Sequence: CAGTGTCG
- binding signal (HESX1 [1]): 6.55 upbm affinity estimate (log intensity, higher = more binding, comparable within an allelic series)
- binding signal (HESX1 [2]): 6.52 upbm affinity estimate (log intensity, higher = more binding, comparable within an allelic series)
- binding signal (HESX1 [3]): 6.61 upbm affinity estimate (log intensity, higher = more binding, comparable within an allelic series)
- binding signal (HESX1 [4]): 6.51 upbm affinity estimate (log intensity, higher = more binding, comparable within an allelic series)
- binding signal (HESX1 [5]): 6.58 upbm affinity estimate (log intensity, higher = more binding, comparable within an allelic series)

Sequence: GTCATAAC
- binding signal (HESX1 [1]): 7.26 upbm affinity estimate (log intensity, higher = more binding, comparable within an allelic series)
- binding signal (HESX1 [2]): 7.28 upbm affinity estimate (log intensity, higher = more binding, comparable within an allelic series)
- binding signal (HESX1 [4]): 7.2 upbm affinity estimate (log intensity, higher = more binding, comparable within an allelic series)

Sequence: CAGGACCC
- binding signal (HOXB4 [6]): 7.14 upbm affinity estimate (log intensity, higher = more binding, comparable within an allelic series)
- binding signal (CRX [7]): 8.22 upbm affinity estimate (log intensity, higher = more binding, comparable within an allelic series)
- binding signal (HOXA4 [8]): 9.96 upbm affinity estimate (log intensity, higher = more binding, comparable within an allelic series)
- binding signal (ALX4 [9]): 7.85 upbm affinity estimate (log intensity, higher = more binding, comparable within an allelic series)
- binding signal (ALX4 [10]): 8.07 upbm affinity estimate (log intensity, higher = more binding, comparable within an allelic series)
- binding signal (HOXA4 [11]): 9.81 upbm affinity estimate (log intensity, higher = more binding, comparable within an allelic series)
- binding signal (HOXB4 [12]): 7.15 upbm affinity estimate (log intensity, higher = more binding, comparable within an allelic series)
- binding signal (CRX [13]): 8.19 upbm affinity estimate (log intensity, higher = more binding, comparable within an allelic series)
- binding signal (HOXA4 [14]): 9.67 upbm affinity estimate (log intensity, higher = more binding, comparable within an allelic series)
- binding signal (CRX [15]): 8.24 upbm affinity estimate (log intensity, higher = more binding, comparable within an allelic series)
- binding signal (HOXA4 [16]): 9.89 upbm affinity estimate (log intensity, higher = more binding, comparable within an allelic series)

Sequence: GATCATTA
- binding signal (HOXB4 [6]): 13.4 upbm affinity estimate (log intensity, higher = more binding, comparable within an allelic series)
- binding signal (CRX [7]): 10.8 upbm affinity estimate (log intensity, higher = more binding, comparable within an allelic series)
- binding signal (HOXA4 [8]): 10.5 upbm affinity estimate (log intensity, higher = more binding, comparable within an allelic series)
- binding signal (HOXA2 [17]): 12.5 upbm affinity estimate (log intensity, higher = more binding, comparable within an allelic series)
- binding signal (HOXA4 [11]): 12.4 upbm affinity estimate (log intensity, higher = more binding, comparable within an allelic series)
- binding signal (HOXB4 [12]): 14.1 upbm affinity estimate (log intensity, higher = more binding, comparable within an allelic series)
- binding signal (CRX [13]): 10.7 upbm affinity estimate (log intensity, higher = more binding, comparable within an allelic series)
- binding signal (HOXA2 [18]): 13.3 upbm affinity estimate (log intensity, higher = more binding, comparable within an allelic series)
- binding signal (HOXA4 [14]): 14.1 upbm affinity estimate (log intensity, higher = more binding, comparable within an allelic series)
- binding signal (VAX1 [19]): 13 upbm affinity estimate (log intensity, higher = more binding, comparable within an allelic series)
- binding signal (VAX1 [20]): 13.1 upbm affinity estimate (log intensity, higher = more binding, comparable within an allelic series)
- binding signal (HOXA2 [21]): 10.9 upbm affinity estimate (log intensity, higher = more binding, comparable within an allelic series)
- binding signal (CRX [15]): 10.4 upbm affinity estimate (log intensity, higher = more binding, comparable within an allelic series)
- binding signal (HOXA4 [16]): 11.9 upbm affinity estimate (log intensity, higher = more binding, comparable within an allelic series)
- binding signal (HOXA2 [22]): 12.6 upbm affinity estimate (log intensity, higher = more binding, comparable within an allelic series)
- binding signal (VAX1 [23]): 13 upbm affinity estimate (log intensity, higher = more binding, comparable within an allelic series)
